High-throughput results deposited in PubChem BioAssay by National Center for Advancing Translational Sciences (NCATS).
Compounds with a hit are over-represented: about 2.4% of the library has one in this group of screens.
POLI inh = blocks human DNA polymerase iota activity; Q9UNA4; Pol iota fluorescent replication assay, 10 min; Potency, µM (highest dose often 115 µM), for the others: top-dose activity, negative = inhibition, usual class: inhibitors; 1% of 390,000 active; note: potency is the fitted concentration of half-maximal effect
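Pol iota at 10 nM preincubated 15 min with compounds at room temperature; reaction started with fluorescent substrate, 50 nM final. Fluorescence read kinetically at 0 and 10 min; buffer-only wells as negative control.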
Pol kappa inh-1 = inhibitors of human DNA polymerase kappa. Q9UBT6. 0.53% of 400,000 active. Potency, µM (titrated, usually from 107 µM), for inactives: at the top dose activity, negative = inhibition, most hits filed as inhibitors. purified Pol kappa, fluorescent DNA synthesis assay, 10 min; note: potency is the fitted concentration of half-maximal effect; % is set by controls: 0 for no effect and ±100 for the full control effect
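Fluorescent qHTS in 1536-well format: enzyme (10 nM) and compound sat 15 min at room temperature before 50 nM substrate (final) was added. Signal taken at 0 and 10 min; no-enzyme buffer wells were negative controls.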
POLB inh = inhibitors of human DNA polymerase beta; Pol beta primer extension/strand displacement, fluorescence kinetic; Potency, µM (titrated, usually from 114 µM), for the others: at the top dose activity change, negative = inhibition, actives largely listed as inhibitors; 1.3% of 340,000 active; AID 485314; note: potency is the fitted concentration of half-maximal effect; % is set by controls: 0 for no effect and ±100 for the full control effect
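Values derive from four-parameter Hill fits of normalized kinetic data: reads at 0 and 10 min following addition of 50 nM substrate to 10 nM Pol beta preincubated 15 min with compound.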
FEN1 inh-1 = human FEN1 inhibition; Recombinant FEN1 flap cleavage, fluorescence, 15 min; Potency, µM (doses to about 114 µM), for inactives: at the highest dose activity change, negative = inhibition, hits mostly inhibitors; 0.35% of 390,000 active; note: potency is the fitted concentration of half-maximal effect; % is set by controls: 0 for no effect and ±100 for the full control effect; nearly all actives have a fitted effect of over 65% in size
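Concentration–response screening of FEN1 (10 nM): 15 min compound preincubation at room temperature, reaction started with 50 nM substrate and read at 0 and 15 min. Corrected, normalized data were fitted by a four-parameter Hill equation.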
WRN inhibitor = blocks human WRN helicase. Potency, µM (highest dose often 114 µM), for inactives: top-dose activity change, negative = inhibition, usual class: inhibitors. WRN helicase unwinding, fluorescent forked duplex, kinetic. Q14191. 0.46% of 360,000 active; note: potency is the fitted concentration of half-maximal effect; % is set by controls: 0 for no effect and ±100 for the full control effect; nearly all actives have a fitted effect of over 55% in size
Target sequence (Q14191 whole entry, looked up): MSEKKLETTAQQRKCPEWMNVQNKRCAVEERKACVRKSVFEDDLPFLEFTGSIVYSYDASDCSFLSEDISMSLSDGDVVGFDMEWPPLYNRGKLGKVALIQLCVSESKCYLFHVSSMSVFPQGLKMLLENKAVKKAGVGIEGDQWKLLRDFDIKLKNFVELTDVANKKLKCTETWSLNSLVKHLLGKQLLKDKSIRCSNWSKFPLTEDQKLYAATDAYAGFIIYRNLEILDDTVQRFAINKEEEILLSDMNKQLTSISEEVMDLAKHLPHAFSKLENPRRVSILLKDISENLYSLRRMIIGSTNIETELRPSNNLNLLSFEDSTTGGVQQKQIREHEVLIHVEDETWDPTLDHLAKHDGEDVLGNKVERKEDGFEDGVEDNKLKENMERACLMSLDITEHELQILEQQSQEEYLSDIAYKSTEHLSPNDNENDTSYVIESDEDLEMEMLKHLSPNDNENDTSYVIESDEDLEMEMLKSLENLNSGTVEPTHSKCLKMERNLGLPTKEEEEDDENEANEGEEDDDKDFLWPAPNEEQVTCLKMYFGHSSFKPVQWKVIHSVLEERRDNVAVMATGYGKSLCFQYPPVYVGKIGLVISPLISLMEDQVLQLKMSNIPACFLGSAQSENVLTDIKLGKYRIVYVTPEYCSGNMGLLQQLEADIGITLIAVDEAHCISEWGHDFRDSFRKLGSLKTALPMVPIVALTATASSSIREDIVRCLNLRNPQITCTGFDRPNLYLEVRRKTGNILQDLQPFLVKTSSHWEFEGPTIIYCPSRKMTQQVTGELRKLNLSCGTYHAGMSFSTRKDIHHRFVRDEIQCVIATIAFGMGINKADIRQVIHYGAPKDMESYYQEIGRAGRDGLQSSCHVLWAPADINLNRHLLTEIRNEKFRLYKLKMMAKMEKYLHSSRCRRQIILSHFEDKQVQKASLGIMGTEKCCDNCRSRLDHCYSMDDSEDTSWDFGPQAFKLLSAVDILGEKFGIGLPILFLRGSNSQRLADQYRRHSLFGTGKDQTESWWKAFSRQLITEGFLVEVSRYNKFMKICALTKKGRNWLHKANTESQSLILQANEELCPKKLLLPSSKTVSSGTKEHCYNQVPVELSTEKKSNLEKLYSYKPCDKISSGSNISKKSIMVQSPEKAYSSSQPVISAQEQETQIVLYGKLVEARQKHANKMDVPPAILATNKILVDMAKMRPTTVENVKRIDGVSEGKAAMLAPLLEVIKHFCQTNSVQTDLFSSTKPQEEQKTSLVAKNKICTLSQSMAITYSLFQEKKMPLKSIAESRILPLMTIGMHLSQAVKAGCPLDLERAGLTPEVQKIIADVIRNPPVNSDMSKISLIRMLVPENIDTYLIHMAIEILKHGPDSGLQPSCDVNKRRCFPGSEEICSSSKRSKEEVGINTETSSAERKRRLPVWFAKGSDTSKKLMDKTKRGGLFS
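Screening of the MLSMR collection measured strand separation of a quenched forked DNA duplex (100 nM) by 20 nM WRN with 2 mM ATP, all final. Compounds were preincubated with enzyme 15 min at room temperature.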
Pol eta inh-1 = DNA polymerase eta (human) inhibition | 1.2% of 390,000 active | recombinant Pol eta, fluorescent DNA replication assay | Q9Y253 | AID 588591 | Potency, µM (highest dose often 114 µM), inactives show at the top dose activity change, negative = inhibition, actives largely listed as inhibitors; note: potency is the fitted concentration of half-maximal effect; % is set by controls: 0 for no effect and ±100 for the full control effect
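Pol eta at 10 nM preincubated with compounds 15 min at room temperature; reaction started with fluorescent substrate (50 nM final) and read kinetically at 0 and 10 min.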
Pol iota confirm = Human Pol iota inhibitor confirmatory assay | shares compounds with Pol kappa inh-1 | Pol iota primer extension, TAMRA/BHQ fluorescence | Potency, µM, usual class: inhibitors | 77% of 1,500 active; note: potency is the fitted concentration of half-maximal effect
GALK inh confirm = galactokinase (human) inhibition, confirmation; Potency, µM (titrated, usually from 115 µM), without a hit: top-dose activity, negative = inhibition, actives largely listed as inhibitors; 70% of 150 active; shares compounds with Pol eta inh-1; AID 2015; purified GALK, Kinase-Glo ATP depletion luminescence
GALK redox cs = counter-screen for GALK inhibitors: redox cycling H2O2 generation. shares compounds with Pol eta inh-1. Phenol red-HRP H2O2 redox cycling, absorbance 600 nm. Potency, µM (titrated, usually from 115 µM), without a hit: at the top dose activity change, negative = H2O2 signal, hits mostly inhibitors. 40% of 150 active. AID 2035
HEK293 tox = reduces HEK-293 cell viability in GALK counter-screen; shares compounds with Pol eta inh-1; HEK-293 viability, ATP luminescence (CellTiter-Glo), 24/48 h; Potency, µM (series often up to 46.1 µM), inactives show top-dose activity change, negative = cytotoxicity, actives largely listed as inhibitors; 10% of 170 active; note: potency is the fitted concentration of half-maximal effect; % is set by controls: 0 for no effect and ±100 for the full control effect
Pol kappa inh-2 = confirmation of human DNA polymerase kappa inhibitors; AID 720501; 76% of 920 active; Potency, µM, most hits filed as inhibitors; shares compounds with Pol eta inh-1; purified Pol-kappa, fluorescent strand-displacement substrate; note: potency is the fitted concentration of half-maximal effect
Pol eta inh-2 = confirmation of human DNA polymerase eta inhibitors. shares compounds with Pol eta inh-1. Pol eta primer extension, TAMRA/BHQ fluorescence, 10 min. Potency, µM, usual class: inhibitors. 64% of 2,600 active; note: potency is the fitted concentration of half-maximal effect
FEN1 inh-2 = confirmation of human FEN1 inhibitors; 79% of 880 active; FEN1 flap cleavage, TAMRA/BHQ2 fluorogenic DNA substrate; Potency, µM, most hits filed as inhibitors; shares compounds with FEN1 inh-1; note: potency is the fitted concentration of half-maximal effect; nearly all actives have a fitted effect of over 60% in size
The depositor's hits bear a star; ? = inconclusive; . = not tested or not shown; [ ] = another dose, or the depositor's remark. Calls come from the whole dose curve; as a rule, active = well fitted curve in the direction sought with a large enough effect; inconclusive = small, poorly fitted or top-dose-only effect, or another doubt; inactive = no such curve, though single readings can be large; an effect the other way counts as inactive or inconclusive.

SMILES | POLI inh | Pol kappa inh-1 | POLB inh | FEN1 inh-1 | WRN inhibitor | Pol eta inh-1 | Pol iota confirm | Pol eta inh-2 | FEN1 inh-2 | others
NC(=O)c1cc([N+](=O)[O-])ccc1NCCc1ccccc1 | 28% | -5% | 15% | 11% | -11% | -7% | . | . | .
Nc1ncnc2oc(-c3ccco3)c(-c3ccco3)c12 | ? | 25µM* | 6.3µM* | 35µM* | ? | 40µM* | 42* | 85* | 60*
COc1ccc(/C=C2\C(=O)NC(=S)N2C(=O)c2ccc(C)cc2)cc1 | 18µM* | ? | 20µM* | ? | 56µM* | 16µM* | ? | ? | 76*
Cc1c(N=Nc2c(-c3ccc([N+](=O)[O-])cc3)[nH]n(C(N)=S)c2=O)cccc1[N+](=O)[O-] | ? | ? | -21% | ? | ? | 50µM* | ? | ? | 67*
COc1cc2c(cc1OC)-c1cc3ccc(OC)c(OC)c3c[n+]1CC2 | -17% | -9% | . | ? | 7%[11.6 µM] | -16% | . | . | .
COc1ccc2c(C)nc(Nc3nc(-c4ccccc4)cc(=O)[nH]3)nc2c1 | 57% | 1% | 61% | -19% | ? | -15% | . | . | .
CCSc1nc(N)c(NC(=O)c2ccc(Br)o2)c(=O)[nH]1 | 28% | -7% | 21% | 7% | -23% | -11% | . | . | .
CN(CCc1ccccc1)C(C(=O)Nc1ccc2c(c1)OCCO2)c1ccnc2ccccc12 (configuration not stated) | . | . | . | . | -7% | . | . | . | .
O=C(NNC(=O)c1ccccc1Br)c1ccc(Cl)c(Cl)c1 | 14% | -7% | 1% | 3% | -2% | -7% | . | . | .
COc1ccccc1NC(=O)C1=C(C)Nc2ncnn2C1c1ccc[nH]1 (configuration not stated) | 79µM* | 5%[60.1 µM] | 16µM* | ? | . | 32µM* | 60* | 60* | .
COc1cccc(NC(=O)Cn2cc(C(=O)c3ccc(C)cc3)c(=O)c3cc(OC)ccc32)c1 | ? | 2% | 20µM* | 79µM* | . | 79µM* | 47* | . | ?
COc1ccc(CNC(=O)c2cc3ccccn3n2)cc1OC | 18% | 4% | -3% | 3% | . | -11% | . | . | .
COc1cccc(-n2c(=O)c3c4c(sc3n(Cc3ccc(C)cc3)c2=O)CCCC4)c1 | -14% | -5% | -2% | ? | . | -10% | . | . | .
CC1OC(Oc2c(-c3cc(O)c(O)c(O)c3)oc3cc(O)cc(O)c3c2=O)C(O)C(O)C1O (configuration not stated) | ? | 50µM* | 14µM* | 2.2µM* | -3%[11.6 µM] | ? | ? | . | 2.7*
Cc1ccc(-n2cccc2/C=C2\C(=N)N3N=C(c4ccco4)SC3=NC2=O)cc1 | 20µM* | ? | 10µM* | 22µM* | ? | 14µM* | ? | 76* | 43*
Cc1cc(NC(=O)CS(=O)CC(=O)Nc2c(C)cccc2C)ccc1-n1cnnn1 (configuration not stated) | -1% | 0% | 49% | 0% | 7% | -8% | . | . | .
COc1cc(-c2cc(=O)c3c(O)c(OC)c(OC)c(O)c3o2)ccc1O | ? | 25µM* | 7.1µM* | ? | ? | 7.1µM* | 7.5* | 27* | 34*
Oc1ccc(/C=N/N=C(c2ccccc2)c2ccccc2)c(O)c1O | ? | ? | 2.8µM* | ? | 6.7µM* | 3.2µM* | 11* | 43* | 48*
CN(C)c1ccc(/C=C/c2cc[n+]([O-])c3ccccc23)cc1 | 6% | 2% | . | 15% | . | . | . | . | .
CC(=O)Nc1sc2c(c1-c1nc3ccccc3s1)CCN(C)C2 | . | . | . | . | . | . | 38* | . | 5.4*
COc1ccccc1N1CCN(c2csc3ccc(Cl)cc3c2=O)CC1 | -4% | -18%[60.1 µM] | -2% | 9% | . | -12% | . | . | .
O=C1CC(c2ccccc2)N1c1ccccc1 (configuration not stated) | 0% | -9% | 12% | -4% | -6% | -2% | . | . | .
COc1cc(/C=C(\C#N)C(=O)Nc2cccc(C(=O)O)c2)ccc1OCc1ccc(Cl)cc1 | ? | ? | 10µM* | ? | -5%[11.6 µM] | 56µM* | ? | . | 76*
CC(C)NC(=O)C1(C)CCN1C(=O)c1ccc(F)c(Cl)c1 (configuration not stated) | . | . | . | . | 4% | . | . | . | .
Cc1cc[n+](-c2[nH]c(=O)sc2/C=N/N=C(\[O-])c2ccccc2)cc1 | 25µM* | ? | 14µM* | -32% | ? | ? | 38* | 27* | 67*
CC(C)=CCC1=C(OCC(=O)O)C(=O)c2ccccc2C1=O | ? | -2% | ? | ? | -20%[11.6 µM] | 22µM* | 38* | 27* | 38* | GALK inh confirm=38µM*;GALK redox cs=12µM*;HEK293 tox=-28%
CCOc1ccc(NS(=O)(=O)c2ccc3c(c2)CCCN3C(=O)C2CCC2)cc1 | 0% | -8%[60.1 µM] | -23% | -15% | . | -9% | . | . | .
CC(=O)Nc1ccc(/C(C)=N/NC(=O)c2ccc(F)cc2)cc1 | 142% | -13% | 31% | -7% | -2% | -12% | . | . | .
Cc1ccc(C(=O)Nc2ccc(-c3nc4ccccc4[nH]3)cc2)cc1Br | . | . | . | . | . | . | 67* | ? | 60*
